# ± gives the standard deviation.
# T1: HaloTag-ATRX ADD domain (163-292)
# T1 chain: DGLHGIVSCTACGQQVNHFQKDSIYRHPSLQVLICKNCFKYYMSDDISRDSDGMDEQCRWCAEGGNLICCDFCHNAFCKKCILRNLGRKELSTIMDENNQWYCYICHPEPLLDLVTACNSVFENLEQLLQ
# How the values were obtained:
# Assay in all cases: peptide microarray binding signal (635 nm), min-max normalized on array (fraction of array maximum); higher = stronger binding
# Details in all cases: peptide region: H3 5-17
# [1] = molecular target: T1, HaloTag-ATRX ADD domain (163-292)
# In short: (§1)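 For each library, binding signal was taken as the triplicate-spot mean intensity and then min-max scaled. Spots of histone 13-mer peptide–cellulose conjugates on nitrocellulose, printed in triplicate with a Cy3 tracer, were probed for 1 h at 4°C with either biotin-labelled HaloTag reader fusions (10 nM to 1 μM) and streptavidin-Alexa Fluor 647 or rabbit histone antibodies (1:10,000 to 1:2,000) and anti-rabbit Alexa 647. Readout at 635 nm came from an Axon GenePix 4000B.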
# [2] = molecular target: HaloTag-ING2 PHD (mouse Ing2 200-280)
# In short: as §1
# [3] = molecular target: anti-H3K4me3 antibody ab8580
# In short: as §1
# [4] = molecular target: anti-H3K9me3 antibody ab8898
# In short: as §1
# [5] = peptide modifications: H3K9ac H3K14me3, binder concentration: 1:2,000 dilution
# [6] = peptide modifications: H3K9ac H3K14me3, binder concentration: 1:10,000 dilution
# [7] = peptide modifications: H3K9ac H3S10ph, binder concentration: 1:2,000 dilution
# [8] = peptide modifications: H3K9ac H3S10ph, binder concentration: 1:10,000 dilution
# [9] = peptide modifications: H3K9ac H3T11ph, binder concentration: 1:2,000 dilution
# [10] = peptide modifications: H3K9ac H3T11ph, binder concentration: 1:10,000 dilution
# [11] = peptide modifications: H3K9ac, binder concentration: 1:2,000 dilution
# [12] = peptide modifications: H3K9ac, binder concentration: 1:10,000 dilution
# [13] = peptide modifications: H3K9me1, binder concentration: 1:2,000 dilution
# [14] = peptide modifications: H3K9me1, binder concentration: 1:10,000 dilution
# [15] = peptide modifications: H3K9me1 H3K14ac, binder concentration: 1:2,000 dilution
# [16] = peptide modifications: H3K9me1 H3K14ac, binder concentration: 1:10,000 dilution
# [17] = peptide modifications: H3K9me1 H3K14me1, binder concentration: 1:2,000 dilution
# [18] = peptide modifications: H3K9me1 H3K14me1, binder concentration: 1:10,000 dilution
# [19] = peptide modifications: H3K9me1 H3K14me2, binder concentration: 1:2,000 dilution
# [20] = peptide modifications: H3K9me1 H3K14me2, binder concentration: 1:10,000 dilution
# [21] = peptide modifications: H3K9me1 H3K14me3, binder concentration: 1:2,000 dilution
# [22] = peptide modifications: H3K9me1 H3K14me3, binder concentration: 1:10,000 dilution
# [23] = peptide modifications: H3K9me1 H3S10ph, binder concentration: 1:2,000 dilution
# [24] = peptide modifications: H3K9me1 H3S10ph, binder concentration: 1:10,000 dilution
binder,measurement,setting,value
QTARKSTGGKAPR [H3 5-17 Q T A R Kac S T G G Kme3 A P R],peptide microarray binding signal,"[1]; peptide modifications: H3K9ac H3K14me3, binder concentration: 50 nM",0.00755 ± 0.00045
same,peptide microarray binding signal,"[1]; peptide modifications: H3K9ac H3K14me3, binder concentration: 500 nM",0.0117 ± 0.00052
same,peptide microarray binding signal,"[2]; peptide modifications: H3K9ac H3K14me3, binder concentration: 10 nM",0.00758 ± 0.00031
same,peptide microarray binding signal,"[2]; peptide modifications: H3K9ac H3K14me3, binder concentration: 100 nM",0.00957 ± 0.00088
same,peptide microarray binding signal,[3]; [5],0.0161 ± 0.0026
same,peptide microarray binding signal,[3]; [6],0.0127 ± 0.0015
same,peptide microarray binding signal,[4]; [5],0.0416 ± 0.0084
same,peptide microarray binding signal,[4]; [6],0.0649 ± 0.082
QTARKSTGGKAPR [H3 5-17 Q T A R Kac Sph T G G K A P R],peptide microarray binding signal,"[1]; peptide modifications: H3K9ac H3S10ph, binder concentration: 50 nM",0.00592 ± 8.9e-05
same,peptide microarray binding signal,"[1]; peptide modifications: H3K9ac H3S10ph, binder concentration: 500 nM",0.0176 ± 0.0016
same,peptide microarray binding signal,"[2]; peptide modifications: H3K9ac H3S10ph, binder concentration: 10 nM",0.00507 ± 0.00017
same,peptide microarray binding signal,"[2]; peptide modifications: H3K9ac H3S10ph, binder concentration: 100 nM",0.0274 ± 0.0063
same,peptide microarray binding signal,[3]; [7],0.0005474 ± 5.3e-06
same,peptide microarray binding signal,[3]; [8],0.000514 ± 1.5e-05
same,peptide microarray binding signal,[4]; [7],0.00667 ± 0.00058
same,peptide microarray binding signal,[4]; [8],0.00265 ± 0.00012
QTARKSTGGKAPR [H3 5-17 Q T A R Kac S Tph G G K A P R],peptide microarray binding signal,"[1]; peptide modifications: H3K9ac H3T11ph, binder concentration: 50 nM",0.00266 ± 6.1e-05
same,peptide microarray binding signal,"[1]; peptide modifications: H3K9ac H3T11ph, binder concentration: 500 nM",0.0107 ± 0.00079
same,peptide microarray binding signal,"[2]; peptide modifications: H3K9ac H3T11ph, binder concentration: 10 nM",0.00531 ± 0.00025
same,peptide microarray binding signal,"[2]; peptide modifications: H3K9ac H3T11ph, binder concentration: 100 nM",0.0213 ± 0.0014
same,peptide microarray binding signal,[3]; [9],0.000755 ± 2.5e-05
same,peptide microarray binding signal,[3]; [10],0.000171 ± 1.9e-06
same,peptide microarray binding signal,[4]; [9],0.00547 ± 0.00037
same,peptide microarray binding signal,[4]; [10],0.00271 ± 0.00015
QTARKSTGGKAPR [H3 5-17 Q T A R Kac S T G G K A P R],peptide microarray binding signal,"[1]; peptide modifications: H3K9ac, binder concentration: 50 nM",0.00263 ± 0.00033
same,peptide microarray binding signal,"[1]; peptide modifications: H3K9ac, binder concentration: 500 nM",0.00271 ± 0.00021
same,peptide microarray binding signal,"[2]; peptide modifications: H3K9ac, binder concentration: 10 nM",0.00352 ± 5e-05
same,peptide microarray binding signal,"[2]; peptide modifications: H3K9ac, binder concentration: 100 nM",0.002055 ± 2e-05
same,peptide microarray binding signal,[3]; [11],0.00123 ± 0.0001
same,peptide microarray binding signal,[3]; [12],0.00245 ± 0.00036
same,peptide microarray binding signal,[4]; [11],0.0011 ± 6.7e-05
same,peptide microarray binding signal,[4]; [12],0.00167 ± 7.4e-05
QTARKSTGGKAPR [H3 5-17 Q T A R Kme S T G G K A P R],peptide microarray binding signal,"[1]; peptide modifications: H3K9me1, binder concentration: 50 nM",0.00445 ± 0.00012
same,peptide microarray binding signal,"[1]; peptide modifications: H3K9me1, binder concentration: 500 nM",0.00171 ± 7.9e-05
same,peptide microarray binding signal,"[2]; peptide modifications: H3K9me1, binder concentration: 10 nM",0.00448 ± 0.00018
same,peptide microarray binding signal,"[2]; peptide modifications: H3K9me1, binder concentration: 100 nM",0.002055 ± 2e-05
same,peptide microarray binding signal,[3]; [13],0.000642 ± 1.6e-05
same,peptide microarray binding signal,[3]; [14],0.0139 ± 0.012
same,peptide microarray binding signal,[4]; [13],0.0007551 ± 6.5e-06
same,peptide microarray binding signal,[4]; [14],0.00121 ± 2.4e-05
QTARKSTGGKAPR [H3 5-17 Q T A R Kme S T G G Kac A P R],peptide microarray binding signal,"[1]; peptide modifications: H3K9me1 H3K14ac, binder concentration: 50 nM",0.00661 ± 0.00012
same,peptide microarray binding signal,"[1]; peptide modifications: H3K9me1 H3K14ac, binder concentration: 500 nM",0.0218 ± 0.0024
same,peptide microarray binding signal,"[2]; peptide modifications: H3K9me1 H3K14ac, binder concentration: 10 nM",0.0233 ± 0.0035
same,peptide microarray binding signal,"[2]; peptide modifications: H3K9me1 H3K14ac, binder concentration: 100 nM",0.0424 ± 0.0029
same,peptide microarray binding signal,[3]; [15],0.00255 ± 0.00039
same,peptide microarray binding signal,[3]; [16],0.00228 ± 0.00016
same,peptide microarray binding signal,[4]; [15],0.0548 ± 0.0034
same,peptide microarray binding signal,[4]; [16],0.016 ± 0.00023
QTARKSTGGKAPR [H3 5-17 Q T A R Kme S T G G Kme A P R],peptide microarray binding signal,"[1]; peptide modifications: H3K9me1 H3K14me1, binder concentration: 50 nM",0.00339 ± 6.1e-05
same,peptide microarray binding signal,"[1]; peptide modifications: H3K9me1 H3K14me1, binder concentration: 500 nM",0.00657 ± 6.6e-05
same,peptide microarray binding signal,"[2]; peptide modifications: H3K9me1 H3K14me1, binder concentration: 10 nM",0.00388 ± 5.4e-05
same,peptide microarray binding signal,"[2]; peptide modifications: H3K9me1 H3K14me1, binder concentration: 100 nM",0.0145 ± 0.0038
same,peptide microarray binding signal,[3]; [17],0.00068 ± 1.9e-05
same,peptide microarray binding signal,[3]; [18],0.000571 ± 1.1e-05
same,peptide microarray binding signal,[4]; [17],0.0061 ± 0.0011
same,peptide microarray binding signal,[4]; [18],0.00283 ± 0.00027
QTARKSTGGKAPR [H3 5-17 Q T A R Kme S T G G Kme2 A P R],peptide microarray binding signal,"[1]; peptide modifications: H3K9me1 H3K14me2, binder concentration: 50 nM",0.004514 ± 3.4e-05
same,peptide microarray binding signal,"[1]; peptide modifications: H3K9me1 H3K14me2, binder concentration: 500 nM",0.00667 ± 0.00028
same,peptide microarray binding signal,"[2]; peptide modifications: H3K9me1 H3K14me2, binder concentration: 10 nM",0.00555 ± 0.0003
same,peptide microarray binding signal,"[2]; peptide modifications: H3K9me1 H3K14me2, binder concentration: 100 nM",0.00595 ± 0.00024
same,peptide microarray binding signal,[3]; [19],0.00206 ± 0.00041
same,peptide microarray binding signal,[3]; [20],0.00211 ± 0.00015
same,peptide microarray binding signal,[4]; [19],0.00979 ± 0.0019
same,peptide microarray binding signal,[4]; [20],0.00352 ± 0.00022
QTARKSTGGKAPR [H3 5-17 Q T A R Kme S T G G Kme3 A P R],peptide microarray binding signal,"[1]; peptide modifications: H3K9me1 H3K14me3, binder concentration: 50 nM",0.00611 ± 0.00085
same,peptide microarray binding signal,"[1]; peptide modifications: H3K9me1 H3K14me3, binder concentration: 500 nM",0.011 ± 0.0017
same,peptide microarray binding signal,"[2]; peptide modifications: H3K9me1 H3K14me3, binder concentration: 10 nM",0.018 ± 0.003
same,peptide microarray binding signal,"[2]; peptide modifications: H3K9me1 H3K14me3, binder concentration: 100 nM",0.00935 ± 0.0036
same,peptide microarray binding signal,[3]; [21],0.0233 ± 0.01
same,peptide microarray binding signal,[3]; [22],0.0338 ± 0.015
same,peptide microarray binding signal,[4]; [21],0.0215 ± 0.0054
same,peptide microarray binding signal,[4]; [22],0.016 ± 0.0043
QTARKSTGGKAPR [H3 5-17 Q T A R Kme Sph T G G K A P R],peptide microarray binding signal,"[1]; peptide modifications: H3K9me1 H3S10ph, binder concentration: 50 nM",0.0069 ± 0.00042
same,peptide microarray binding signal,"[1]; peptide modifications: H3K9me1 H3S10ph, binder concentration: 500 nM",0.0164 ± 0.0026
same,peptide microarray binding signal,"[2]; peptide modifications: H3K9me1 H3S10ph, binder concentration: 10 nM",0.0181 ± 0.0013
same,peptide microarray binding signal,"[2]; peptide modifications: H3K9me1 H3S10ph, binder concentration: 100 nM",0.0405 ± 0.00099
same,peptide microarray binding signal,[3]; [23],0.00281 ± 0.00031
same,peptide microarray binding signal,[3]; [24],0.0028 ± 0.00019
same,peptide microarray binding signal,[4]; [23],0.0251 ± 0.0037
same,peptide microarray binding signal,[4]; [24],0.00865 ± 0.0014

# Reference: the supplement of paper PMC4022240
